Results filed as inconclusive are left out. Where a call stands in place of a potency, no number is given. The source made the active and inactive calls. Calls follow the shape of the dose curve; as a rule, active = well fitted inhibition curve with a large enough effect; inconclusive = small, poorly fitted or top-dose-only effect, or effect the other way; inactive = flat fitted curve, though single readings scatter.
Potency is read from the fitted curve at half-maximal effect.

Sequence of Pyruvate kinase (Leishmania mexicana) (Q27686 whole entry, looked up): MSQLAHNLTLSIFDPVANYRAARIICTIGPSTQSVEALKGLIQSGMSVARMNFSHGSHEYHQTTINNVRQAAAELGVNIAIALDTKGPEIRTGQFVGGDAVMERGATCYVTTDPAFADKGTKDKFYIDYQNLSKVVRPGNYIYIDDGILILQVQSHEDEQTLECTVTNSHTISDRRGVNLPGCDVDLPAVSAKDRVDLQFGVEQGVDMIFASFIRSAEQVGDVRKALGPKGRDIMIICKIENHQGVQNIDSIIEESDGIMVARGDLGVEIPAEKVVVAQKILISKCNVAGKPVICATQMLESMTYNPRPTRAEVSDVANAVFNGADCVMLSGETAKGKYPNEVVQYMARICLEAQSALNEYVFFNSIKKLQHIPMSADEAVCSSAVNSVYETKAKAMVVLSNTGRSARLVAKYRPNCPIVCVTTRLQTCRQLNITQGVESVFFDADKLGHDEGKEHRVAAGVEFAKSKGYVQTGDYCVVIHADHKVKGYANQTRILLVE

The assay deals with Pyruvate kinase (Leishmania mexicana) (UniProt Q27686). Description: Confirmation Assay for Inhibitors of Leishmania Mexicana Pyruvate Kinase (LmPK): for Probe SAR. The following applies: purified LmPK, ATP generation, Kinase-Glo luminescence; series mostly up to 57.5 µM. The procedure, abridged:
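Coupled luminescent assay: ATP produced by LmPK (0.1 nM) from ADP (0.1 mM, ~10-fold below Km) and PEP (0.5 mM, at Km) after 1 h RT, detected with Kinase-Glo. Data scaled between no-enzyme and uninhibited controls.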
(In Kinase-Glo more light means more ATP remaining.)
As for `O=C1NS(=O)(=O)c2cc(Cl)ccc21`, the Potency result was “inactive”.
To `CC(C)c1ccccc1SC1=NS(=O)(=O)c2ccccc21` belongs 1.83 µM (active).
The same measure for `O=C1c2ccccc2C(=O)N1Cc1ccncc1`: “inactive”; for `O=S1(=O)N=C(Sc2cc(C(F)(F)F)cc(C(F)(F)F)c2)c2ccccc21`: 2.91 µM (active).
To `Cc1cccc(OC2=NS(=O)(=O)c3ccccc32)c1` belongs 7.02 µM (active); to `Cc1cc(=O)oc2cc(SC3=NS(=O)(=O)c4ccccc43)ccc12`, 1.83 µM (active).
For `Cc1ccc(NS(=O)(=O)c2cc3c(cc2C)NC(=O)CO3)cc1C`, the Potency result is “inactive”.
To `O=C1CCc2cc(S(=O)(=O)Nc3ccncc3)ccc2N1` belongs “inactive”; to `Cc1ccc(-c2nc3ccccn3c2Nc2ccccc2C)o1`, “inactive”.
For the compound `Cc1ccc(NS(=O)(=O)c2ccc(N3CCCC3=O)cc2)cc1C`, the Potency entry was “inactive”.
On to `Cc1ccc(Nc2c(-c3ccc(C)s3)nc3cccc(C)n23)cc1`, for which the Potency entry was “inactive”.
Take `COc1cccc(N2C(=O)c3ccccc3C2=O)n1`: the Potency result was “inactive”.
The same measure for `Cc1ccc(NS(=O)(=O)c2ccc(Cl)cc2)cc1C`: “inactive”; for `CSc1cc2c(s1)c1cnn(Cc3cccc(O)c3)c(=O)c1n2C`: “inactive”.
For `CCOc1ccc2[nH]c(C3C(=O)c4ccccc4C3=O)cc(=O)c2c1`, the Potency result is “inactive”.
To `CC(=O)N1CCc2cc(S(=O)(=O)Nc3ccc(C)c(C)c3)ccc21` belongs “inactive”; to `O=S1(=O)N=C(Oc2ccc(-c3ccccc3)cc2)c2ccccc21`, 4.11 µM (active); to `Cc1ccc(NS(=O)(=O)c2cc3c(cc2-c2ccsc2)NC(=O)CO3)cc1C`, “inactive”.
As to `O=C1c2ccccc2C(=O)N1c1cccc2cccnc12`, the Potency entry is “inactive”.
To `Cc1ccc(Nc2c(-c3ccc(C)s3)nc3ccccn23)cc1` belongs “inactive”; to `Cc1ccn2c(NCc3ccco3)c(-c3ccccc3)nc2c1`, “inactive”; to `O=C1c2ccccc2C(=O)N1c1ccc(Cl)cc1`, “inactive”.
Turning to `CC(=O)Nc1cccc(S(=O)(=O)Nc2ccc(C)c(C)c2)c1`, the Potency result is “inactive”.
To `O=S1(=O)N=C(Sc2cccc3cccnc23)c2ccccc21` belongs 2.91 µM (active); to `Nc1ccc2c(c1)S(=O)(=O)NC2=O`, “inactive”.
In the case of `O=S1(=O)N=C(N2CCOCC2)c2ccccc21`, the Potency entry is “inactive”.
For the compound `O=C(O)c1ccccc1OC1=NS(=O)(=O)c2ccccc21`, the Potency was 1.63 µM (active).
To `COc1ccc(-c2nc3ccccn3c2Nc2ccccc2C)cc1` belongs “inactive”; to `O=S1(=O)N=C(Oc2ccccc2)c2ccccc21`, 8.01 µM (active).
To `O=C1c2ccc3ccccc3c2C(=O)C1c1cc(=O)c2ccccc2[nH]1` (stereo not given) belongs “inactive”.

Values taken from PubChem BioAssay AID2561 (National Center for Advancing Translational Sciences (NCATS), 2010).
